# Only some compounds are listed: those with a hit (about 2.1% of all), similar ones and a draw of the others.
# Abeta yeast res: compounds reversing amyloid beta toxicity in yeast. yeast expressing A-beta42, growth rescue, OD600, 48 h; response scale: 0% DMSO, 100% iron-clioquinol control. Potency, µM (series often up to 46.1 µM), most hits filed as activators. 0.063% of 410,000 active. AID 1347071; further: nearly all actives have a fitted effect of over 55% in size
#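 Yeast A-beta toxicity model in growth medium with pinned compounds, 48 h at 30 C; growth read as absorbance at 600 nm. Normalized to FeCl3/clioquinol equimolar mix (positive) and DMSO (negative).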
# TDP43 rescue: rescues yeast growth from TDP-43 toxicity; TDP-43 expressing yeast growth rescue, BacTiter-Glo, 24 h; Potency, µM (highest dose often 46.1 µM), without a hit: at the highest dose growth rescue (activation), hits mostly activators; 1.8% of 410,000 active; further: % of control where 0% means no effect; nearly all actives have a fitted effect of over 50% in size
#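 Galactose-induced TDP-43 yeast, OD600=0.02, compound pinned; 24 hr, 30 deg C; BacTiter-Glo luminescence for growth. Inhibitors of TDP-43 toxicity read as activators.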
# FUS suppressor: FUS proteinopathy suppression in yeast; S. cerevisiae FUS-expressing, growth rescue, OD600, 24 h; Potency, µM (series often up to 76.6 µM), usual class: activators; 0.24% of 390,000 active;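 further: plate controls were DMSO vehicle for no effect and reference control for full effect; nearly all actives have a fitted effect of over 55% in size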
#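 Yeast FUS proteinopathy model; galactose-induced FUS (2%), starting OD 0.005. Cpds in dilution series, 24hr, 30C, 99% humidity. Abs 600 nm growth. Pos ctrl CP55940 (top 92uM final); neg ctrl DMSO.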
# aSyn rescue: inhibitors of alpha-synuclein toxicity in yeast; Yeast expressing alpha-synuclein, growth rescue, BacTiter-Glo, 24 h; Potency, µM (top dose mostly 46.1 µM), inactives show at the top dose growth rescue (activation), most hits filed as activators; 0.14% of 370,000 active; further: % of control where 0% means no effect; nearly all actives have a fitted effect of over 65% in size
#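 Readout is rescue of growth in alpha-synuclein-expressing yeast, so inhibitors of toxicity appear as activators. Growth after 24 hr at 30 deg C in galactose medium is quantified by luminescence.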
# * hit, by the source's call; i = inactive; ? = inconclusive; · = no result given. The call rests on the fitted dose curve; in most records, active means well fitted curve in the direction sought with a large enough effect; inconclusive means small, poorly fitted or top-dose-only effect, or another doubt; inactive means no such curve, though single readings can be large; an effect the other way counts as inactive or inconclusive. Potency means the concentration at half of the fitted maximal effect.
SMILES,Abeta yeast res,TDP43 rescue,FUS suppressor,aSyn rescue
COc1ccc2[nH]cc(CCN=C(NC(=O)c3ccccc3C)Nc3nc(C)cc(C)n3)c2c1,i,4%,i,-3%
CCOC(=O)[C@H]1[C@H]2COc3ccc(Br)cc3[C@@H]2N2C(=O)c3ccc(F)cc3NC(=O)[C@@]12C,i,4%,i,-10%
O=C(O)c1[nH]c2ccc([N+](=O)[O-])cc2c1-c1ccccc1,?,-14%,i,-8%
O=C(CNC(=O)c1ccc2c(c1)OCO2)N/N=C(Br)/C=C/c1ccccc1,i,9%,i,2%
COc1ccc(/C=N/NC(=O)c2ccn[nH]2)cc1COc1ccc(Cl)cc1,i,18µM*,i,12%
CCCCCn1c(CCCNC(=O)c2cccc(C)c2)nc2ccccc21,i,35µM*,?,·
O=C(CCC1CCCN(C(=O)c2ccco2)C1)NCc1ccccc1F (configuration not stated),i,0%,i,0%
Cc1cccc(NCc2nc3ccccc3n2Cc2ccccc2)c1,?,16µM*,i,0%
Cc1cccc(NC(=O)CSc2nc(=O)n(Cc3ccco3)c3c2CCC3)c1C,i,23%,i,·
CCN1CCN(C(=O)c2ccc(Cl)c(S(=O)(=O)N3CCCCCC3)c2)CC1,i,18%,i,6%
C[C@@H](C(=O)N[C@H](C(=O)O)c1ccccc1)n1nnc2ccccc2c1=O,i,14%,i,0%
COC(=O)c1ccn(CSc2c(F)c(F)cc(F)c2F)n1,i,8%,i,1%
O=C1NC[C@H](c2ccccc2)OC(=O)[C@H](Cc2ccc(F)cc2)CC/C=C/C[C@@H]1CC(=O)N(CCO)Cc1ccccc1,i,18%,?,4%
CC(C)(C)OC(=O)NCCCC[C@H](NC(=O)c1nc[nH]c1C(=O)NC(c1ccccc1)c1ccccc1)C(=O)OC(C)(C)C,i,-8%,16µM*,8%
O=C(COC(=O)CCC(=O)c1ccc(Cl)cc1)NCc1ccc(F)cc1,i,14µM*,i,2%
COc1cccc(-c2nn3c(-c4ccccn4)nnc3s2)c1,i,16µM*,i,-2%
CCc1ccccc1NC(=S)NC1CC2CCCC(C1)N2Cc1cccs1 (configuration not stated),i,-11%,i,-3%
C#CCOCCOCCOCCNc1nc(N2CCN(C(=O)CCCCCCCCCCNC(=O)[C@H](CCCCN)n3cc(C[C@@H](C)CC)nn3)CC2)nc(N2CCN(C(=O)CCCCCCCCCCNC(=O)[C@@H]([C@H](C)O)n3cc(C)nn3)CC2)n1,i,32%,?,-60%
CSc1nc(N2CCN(c3ccccc3Cl)CC2)c2ccccc2n1,i,13µM*,i,-9%
N#Cc1ccc(C(=O)OCC(=O)N2CCCCCC2)cc1,i,0%,i,1%
Cc1c(C(=O)Nc2ccc(F)cc2F)nnn1-c1ccccc1Br,i,32µM*,i,·
COC(=O)c1cc(S(=O)(=O)N2CCN(c3cccc(C)c3)C(C)C2)c[nH]1 (configuration not stated),i,-2%,i,7%
COC(=O)[C@]12C[C@H](CC(=O)NCc3cccc4ccccc34)C(=O)N(Cc3ccc(Cl)cc3Cl)C1=C[C@H](COCc1ccccc1)O[C@@H]2C,·,·,i,·
CN(C(=O)c1cccc(NC(=O)C2CCCN(C(=O)OC(C)(C)C)C2)c1)C1CCC1 (configuration not stated),i,-14%,i,0%
CCOc1ccc(/C=C/C(=O)Nc2cccc(C(C)=O)c2)cc1,i,15%,·,-14%
SMILES,Abeta yeast res,TDP43 rescue,FUS suppressor,aSyn rescue
C/C(=C\C(=S)Nc1ccccc1)Nc1cccc2ccccc12,i,11µM*,·,0%
Cc1nc(Cl)c(C(=O)NC(=O)NCc2ccccc2)c(C)c1Cl,i,14µM*,i,21%
CC(=O)Nc1ccc(NC(=O)Cc2sc(-c3cccnc3)nc2-c2ccc(C)cc2)cc1,i,2%,28µM*,-1%
O=C(NCC(c1cccnc1)N1CCN(c2ccccc2F)CC1)C1CCCCC1 (configuration not stated),i,-5%,i,-12%
C[C@@H]1C=CC(=O)O[C@@H]1c1ccc(Cl)cc1,i,13µM*,i,-16%
N#Cc1ccccc1OCCn1cncn1,i,9%,i,-7%
Cc1cccc(Nc2nc(N)c([N+](=O)[O-])c(NCc3ccco3)n2)c1,i,14µM*,?,3%
COc1ccccc1CN1CC(C(=O)NCCSc2nnnn2C)CCC1=O (configuration not stated),i,5%,i,0%
CC(C)C(=O)NC(c1ccc(Cl)cc1Cl)c1ccc2cccnc2c1O (configuration not stated),i,25µM*,i,?
CCC(C)(C)n1nnnc1C(c1ccc(O)c(OC)c1)N1CCN(c2nc3ccccc3s2)CC1 (configuration not stated),i,20µM*,i,-11%
C=CCNc1nc(-c2ccccn2)nnc1-c1ccccc1,i,?,i,?

# Bioassay records as filed in PubChem BioAssay.
